High-throughput results (PubChem)
The list is not random: actives were taken first. Their share in the collection is about 11%.
HSD17B inhib = qHTS Assay for Inhibitors of HSD17B4, hydroxysteroid (17-beta) dehydrogenase 4. 3-hydroxyacyl-CoA dehydrogenase type-2 (Homo sapiens), Q99714. recombinant HSD17B10, NADH fluorescence kinetic. Potency, µM (highest dose often 57.1 µM), inactives show at the highest dose activity change, negative = inhibition, most hits filed as inhibitors. hit rate 7.6% among 75,000. AID 893, 2007;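 further: the protocol describes HADH2 (HSD17B10) and not the HSD17B4 of the title; nearly all actives have a fitted effect of over 70% in size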
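20 nM HADH2, pH 9.0 Tris/Tween; cpd preinc 15 min RT; start w/ 1 mM NAD+ + 90 uM b-hydroxybutyryl-CoA; kinetic fluor ex360/em450 q30s x 4 min; delta last-first.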
Luciferase inh = qHTS Assay for Inhibitors of Firefly Luciferase; purified firefly luciferase, luminescence, 8 min; AID 411, 2009; Potency, µM (titrated, usually from 57.1 µM), inactives show top-dose activity change, negative = inhibition, most hits filed as inhibitors; hit rate 2.2% among 72,000; Luciferin 4-monooxygenase (Photinus pyralis), P08659; further: nearly all actives have a fitted effect of over 40% in size
Target sequence (P08659 whole entry, looked up): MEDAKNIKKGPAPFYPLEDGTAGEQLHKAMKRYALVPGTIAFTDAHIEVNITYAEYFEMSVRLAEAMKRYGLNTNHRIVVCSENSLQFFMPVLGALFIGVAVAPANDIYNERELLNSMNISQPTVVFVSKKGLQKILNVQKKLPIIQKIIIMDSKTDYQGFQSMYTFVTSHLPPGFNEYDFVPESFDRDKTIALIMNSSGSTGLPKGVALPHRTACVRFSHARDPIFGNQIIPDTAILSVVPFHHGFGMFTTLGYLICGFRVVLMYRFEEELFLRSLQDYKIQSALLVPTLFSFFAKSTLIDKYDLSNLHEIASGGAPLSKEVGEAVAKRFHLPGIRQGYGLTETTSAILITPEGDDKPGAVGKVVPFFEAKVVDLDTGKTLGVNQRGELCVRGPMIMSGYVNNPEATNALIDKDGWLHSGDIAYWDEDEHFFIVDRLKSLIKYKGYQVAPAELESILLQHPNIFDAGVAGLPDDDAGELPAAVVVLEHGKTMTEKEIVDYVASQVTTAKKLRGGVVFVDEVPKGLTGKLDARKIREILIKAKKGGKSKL
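qHTS concentration-response profiling: light output of P. pyralis luciferase with luciferin and 10 uM ATP, imidazole buffer pH 7.2. Read by luminescence after 8-min room-temperature incubation.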
Bst PK mod = Pyruvate Kinase; Potency, µM; hit rate 1.2% among 51,000; purified pyruvate kinase, luminescence ATP production; ribose 5-phosphate activator present at AC10; in the data active means potency below about 11 µM; inconclusive means mostly about 12 µM to 25 µM;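 the screen sought inhibitors and activators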;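 further: scaled between full activation by ribose 5 phosphate and full inhibition by luteolin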
HADH2 inhib = qHTS Assay for Inhibitors of HADH2 (Hydroxyacyl-Coenzyme A Dehydrogenase, Type II); hit rate 3.4% among 73,000; Potency, µM (series often up to 57.1 µM), for the others: at the highest dose activity change, negative = inhibition, most hits filed as inhibitors; recombinant HADH2, NADH fluorescence, beta-hydroxybutyryl-CoA; 3-hydroxyacyl-CoA dehydrogenase type-2 (Homo sapiens), Q99714; AID 886, 2007; further: nearly all actives have a fitted effect of over 60% in size
Target sequence (Q99714 whole entry, looked up, one chain of several): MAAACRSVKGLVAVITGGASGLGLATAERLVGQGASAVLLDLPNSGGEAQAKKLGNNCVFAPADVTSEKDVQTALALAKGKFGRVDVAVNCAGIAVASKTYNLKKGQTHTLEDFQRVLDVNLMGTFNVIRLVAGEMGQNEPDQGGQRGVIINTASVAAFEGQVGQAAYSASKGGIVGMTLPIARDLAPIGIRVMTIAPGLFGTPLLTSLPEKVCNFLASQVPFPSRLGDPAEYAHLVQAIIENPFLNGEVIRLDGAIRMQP
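20 nM HADH2 + cpd, 15 min RT; add 1 mM NAD+/90 uM beta-hydroxybutyryl-CoA; kinetic fluorescence 360/450 nm, 4 min. Tris-HCl pH 9.0, 0.01% Tween-20.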
ERK AVP inh = qHTS Assay for Inhibitors of the ERK Signaling Pathway using a Homogeneous Screening Assay; Potency, µM (doses to about 57.5 µM), inactives show at the highest dose activity, negative = inhibition, most hits filed as inhibitors; HEK293-V1b, vasopressin-stimulated pERK AlphaScreen; AID 995, 2007; hit rate 0.99% among 72,000; further: nearly all actives have a fitted effect of over 55% in size
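V1b-HEK293 cells; cpd 30 min 37C; 25 nM vasopressin 5 min; lyse 10 min; AlphaScreen beads 5 hr RT. Normalized to DMSO basal and 25 nM vasopressin; AC50 by Hill fit.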
ALOX15 inhib = qHTS Assay for Inhibitors of 15-hLO (15-human lipoxygenase); Potency, µM (highest dose often 57.1 µM), for the others: top-dose activity change, negative = inhibition, most hits filed as inhibitors; purified 15hLO-1, xylenol orange hydroperoxide absorbance; Polyunsaturated fatty acid lipoxygenase ALOX15 (Homo sapiens), P16050; hit rate 1.4% among 74,000; further: nearly all actives have a fitted effect of over 55% in size
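Readout: Fe(III)-xylenol orange absorbance, 573-to-405 nm ratio as reaction progress. Enzyme 40 nM purified human 15hLO-1, substrate 50 uM arachidonic acid, 6 min RT after 15 min compound preincubation; Hepes pH 7.5 buffer with Triton X-100.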
* marks the source's active call; other numbers are inactive results; i = inactive; ? = inconclusive; . = not tested or not shown; [ ] = dose if it differs, or a comment. Unless noted, the call rests on the fitted dose curve; in most records, active means well fitted curve in the direction sought with a large enough effect; inconclusive means small, poorly fitted or top-dose-only effect, or another doubt; inactive means no such curve, though single readings can be large; an effect the other way counts as inactive or inconclusive. Unless noted, on the % scale 0 is the no-effect control and ±100 the full control effect; potency means the concentration at half of the fitted maximal effect.

SMILES	HSD17B inhib	Luciferase inh	Bst PK mod	HADH2 inhib	ERK AVP inh	ALOX15 inhib
CCOC(=O)c1cc2c(=O)n3ccccc3nc2n(Cc2ccc(Cl)cc2)c1=N	-10.1%	0.7%	>57	22.3%	-12.8%	-2.6%
N#Cc1ccc2ccn(CC(=O)NC3CCCCC3)c2c1	31.6µM*	2.5%	>57	-2.0%	0.5%	-7.4%
Cc1ccc(Cn2c(=S)[nH]c3ccc(N4CCOCC4)cc3c2=O)o1	31.6µM*	-24.0%	>57	?	31.7%	15.8µM*
Cc1c(Cl)c(S(N)(=O)=O)cc(S(N)(=O)=O)c1NC(=O)c1ccc(Cl)cc1	7.6%[11.4 µM]	3.2%[11.4 µM]	.	1.4%[11.4 µM]	-4.5%[11.5 µM]	5.8%[11.4 µM]
C=C1C[C@@]23C[C@]1(O)CC[C@@H]2[C@]12C=C[C@@H](O)[C@@](C)(C(=O)O1)[C@@H]2[C@@H]3C(=O)O	.	1.2%[11.4 µM]	.	1.0%	.	.
O=C(O)COc1ccc2nsnc2c1Cl	31.6µM*	0.3%	>57	2.2%	1.5%	-5.2%
CCn1c(=N)c(C(=O)OC)cc2c(=O)n3ccccc3nc21	3.16µM*	-34.0%	>57	20µM*	-14.3%	-6.3%
COC(=O)[C@@H]1CC[C@H](C)[C@@H](c2ccc(C)cc2)N1C(=O)c1ccc(/C=N\OC[C@@H](O)[C@H]2O[C@H]3OC(C)(C)O[C@H]3[C@@H]2O)cc1	-2.1%[11.4 µM]	0.2%[11.4 µM]	.	-0.9%[11.4 µM]	17.3%[11.5 µM]	-9.0%[11.4 µM]
O=c1cc(-c2ccccc2)[nH]n1-c1nc2ccccc2[nH]1	-11.4%	-20.5%	.	-4.6%	-11.2%	15.5%
O=C(C1CCN(S(=O)(=O)c2cccc3nsnc23)CC1)N1CCc2ccccc21	-8.4%	-0.1%	i	-3.1%	6.0%	-9.7%
C(=N/Nc1ccccn1)/c1cccnc1	1.0%[11.4 µM]	1.5%[11.4 µM]	.	1.5%[11.4 µM]	-12.7%[11.5 µM]	-1.8%[11.4 µM]
N.N.O=C(O)C1(C(=O)O)CCC1.[Pt]	25.1µM*	-9.8%	.	1.58µM*	-6.2%	0.631µM*
COc1ccc(NC(=O)c2oc3ccccc3c2NC(=O)c2ccco2)c(OC)c1	15.8µM*	-15.8%	>57	48.6%	-6.6%	-7.2%
CCOC(=O)COc1ccc2c(c1)C(=O)CC(C)(c1cccnc1)O2 (stereo not given)	31.6µM*	-2.1%	>57	126.1%	-2.2%	13.6%
c1ccc(-c2noc(-c3ccc4c(c3)OCO4)n2)nc1	1.8%	0.794µM*	0.861*	-24.5%	-15.1%	-14.7%
Cc1ccc(-c2cn3cccnc3n2)cc1NC(=O)c1c(-c2ccccc2Cl)noc1C	25.1µM*	-2.9%	>57	31.6µM*	10.8%	-1.7%
Nc1c(C(=O)NC2CCCC2)c2nc3ccccc3nc2n1/N=C/c1cccnc1	?	-3.1%	>57	2.8%	-12.9%	-7.1%
O=C(Nc1cccc2ncccc12)c1cc2ccccc2o1	-10.6%	-14.9%	>57	0.9%	-13.0%	-0.3%
C[C@@H]1C(=O)O[C@H]2[C@@H](O)[C@@]34[C@H]5CC(C(C)(C)C)[C@]36[C@@H](OC(=O)[C@@H]6O)O[C@@]4(C(=O)O5)[C@@]12O (stereo not given in full)	14.8%	.	.	.	-8.2%	2.0%[25.6 µM]
C=CCNC(=O)c1c(N)n(-c2ccc3c(c2)OCO3)c2nc3ccccc3nc12	-2.4%	1.4%	>57	9.0%	1.0%	-1.5%
C[C@H](O)[C@H](O)[C@@H]1CNc2nc(N)[nH]c(=O)c2N1	31.6µM*	-1.0%	.	?	26.2%	25.2%
Clc1ccc2c(c1)N(CCCN1CCCC13CCCCC3)c1ccccc1S2	-2.7%[11.4 µM]	5.2%[11.4 µM]	.	8.1%[11.4 µM]	4.6%[11.5 µM]	8.6%[11.4 µM]
COc1cccc(-c2nn(-c3ccccc3)cc2CO)c1	?	-26.5%	.	11.1%	?	4.6%
O[C@H]([C@H](O)[C@@H](O)c1nc2ccccc2[nH]1)[C@@H](O)c1nc2ccccc2[nH]1	8.0%[11.4 µM]	1.4%[11.4 µM]	.	6.5%[11.4 µM]	2.8%[11.5 µM]	14.2%[11.4 µM]
Cc1ccc(C(=O)Nc2ccc3c(c2)OCO3)o1	-10.9%	12.6µM*	.	-11.8%	-18.5%	-8.5%
SMILES	HSD17B inhib	Luciferase inh	Bst PK mod	HADH2 inhib	ERK AVP inh	ALOX15 inhib
O=C1c2ccccc2C(O)N1Cc1ccco1 (stereo not given)	5.4%	-2.8%	.	-0.4%	-25.4%	-3.7%
C=Cc1ccc([C@H]2N[C@@H](C(=O)O)CC[C@@H]2C)cc1	5.0%[11.4 µM]	0.7%[11.4 µM]	.	-4.5%[11.4 µM]	23.1%[11.5 µM]	4.4%[11.4 µM]
CCOc1nc(C)ccc1-c1noc(-c2ccco2)n1	-8.7%	2.4%	>57	1.9%	-16.9%	-11.8%
O=C1c2ccc(O)c(O)c2C(=O)c2c(O)ccc(O)c21	5.01µM*	.	.	.	3.16µM*	0.251µM*
CCc1cccc(CC)c1N(COC)C(=O)Cn1nnc2ccccc21	.	-0.7%[25.5 µM]	6.7*	.	.	.
Cc1cccc2sc(N)nc12	-2.8%	.	.	-3.8%	4.8%	3.4%
COC(=O)c1cc(OC)c(OC)cc1NC(=O)c1ccoc1C	12.6µM*	0.3%	>57	3.98µM*	-9.1%	2.1%
CN(Cc1ccco1)c1ccnc(-c2ccccc2C(F)(F)F)n1	7.9%	-1.3%[2.29 µM]	.	-21.3%	12.4%	-17.1%
COc1ccc2c(c1)c1ncn(Cc3ccco3)c(=O)c1n2C	25.1µM*	-3.0%	.	31.6µM*	-20.3%	-6.2%
Fc1cccc2sc(Nc3nnc(-c4ccccc4)o3)nc12	25.1µM*	12.6µM*	i	-18.9%	-9.5%	9.1%
CC1=CC(=O)C2=C(C)CC[C@@H]3[C@H](OC(=O)[C@H]3C)[C@H]12	.	2.8%[11.4 µM]	.	10.5%	.	.
CCn1ncc(Br)c1C(=O)Nc1sc2c(c1C(=O)OC)CCC2	9.8%	1.7%	>57	25.1µM*	-3.0%	-18.9%
COc1ccccc1-c1nc(C#N)c(N2CCN(Cc3ccccc3)CC2)o1	25.1µM*	-4.3%	>57	?	?	-10.2%
CCOC(=O)c1c(C)nc2c(C#N)cnn2c1C	31.6µM*	-0.2%	>57	?	-26.4%	4.8%
O=C(Nc1ccc(Cl)cn1)c1cc2ccccc2o1	-11.3%	7.94µM*	?	-14.6%	-17.0%	-6.5%
COc1ccc(CNC(=O)c2cnn3c(C(F)F)cc(C)nc23)cc1OC	6.0%	-0.3%	.	10.6%	?	4.2%
COc1ccc(-c2noc(CCC(=O)Nc3cc(Cl)c(OC)cc3OC)n2)cc1	2.1%	15.8µM*	>57	3.6%	-14.3%	-1.9%
Cn1cnc2cc(NS(=O)(=O)c3ccc(Br)cc3)ccc21	4.3%	0.0%	?	11.2%	-19.6%	1.5%
O=C(Cc1coc2ccc3ccccc3c12)N1CCN(c2ncccn2)CC1	?	-33.1%	11.3*	-2.5%	-17.0%	-4.8%
CC(=O)NCCN=Cc1sc2ccccc2c1O	-0.8%	.	.	31.6µM*	.	-10.2%
O=c1cc(-c2ccc(O)cc2)oc2ccc(O)cc12	-22.1%	.	.	.	-6.0%	?
c1ccc(N2CCN(c3nc4cc5c(cc4s3)OCCO5)CC2)cc1	-8.5%	-20.2%	>57	7.3%	3.4%	-5.8%
